# Measured values from PubChem BioAssay AID1851 (National Center for Advancing Translational Sciences (NCATS), 2009).
# Where “and” joins values, the source holds several entries; their conditions need not be identical. Identical values can stand only once. Screen size: about 16,000 compounds; about 5,800 (36%) were called active. Roughly 23% stayed inconclusive and do not appear here. This is one part of the list. Values without a mark were called inactive. Calls follow the shape of the dose curve; as a rule, active = well fitted curve in the direction sought with a large enough effect; inconclusive = small, poorly fitted or top-dose-only effect, or effect the other way; inactive = no such curve, though single readings can be large or run the other way.
# Target: Cytochrome P450 2C19 (Homo sapiens) (UniProt P33261)
# Sequence (P33261 whole entry, looked up): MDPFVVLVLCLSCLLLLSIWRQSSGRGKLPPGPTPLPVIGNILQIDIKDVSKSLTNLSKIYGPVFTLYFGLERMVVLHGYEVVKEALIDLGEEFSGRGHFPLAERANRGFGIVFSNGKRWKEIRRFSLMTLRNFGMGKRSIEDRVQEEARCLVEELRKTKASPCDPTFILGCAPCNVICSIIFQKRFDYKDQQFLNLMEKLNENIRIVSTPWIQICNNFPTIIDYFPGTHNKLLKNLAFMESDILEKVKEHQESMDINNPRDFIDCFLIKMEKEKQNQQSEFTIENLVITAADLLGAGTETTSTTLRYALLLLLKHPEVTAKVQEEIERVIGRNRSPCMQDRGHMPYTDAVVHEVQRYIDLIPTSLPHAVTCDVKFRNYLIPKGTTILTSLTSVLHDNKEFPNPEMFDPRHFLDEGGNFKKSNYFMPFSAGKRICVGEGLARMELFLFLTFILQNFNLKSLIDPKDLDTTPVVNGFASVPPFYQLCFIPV
# Experiment: Cytochrome panel assay with activity outcomes
# Conditions: recombinant CYP, pro-luciferin dealkylation, luminescence, p450-cyp2c19; series mostly up to 57.1 µM
# % is scaled to controls: 0 for no effect and ±100 for the full control effect.
Compound,"activity, negative = inhibition",AC50
COc1cccc(C(C(=O)Nc2ccc(F)cc2)N(C(=O)Cn2nnc3ccccc32)C2CC2)c1 (stereo unspecified),–,20 µM (active)
c1csc(CNc2ncncc2-c2ccoc2)c1,–,15.8 µM (active)
COc1ccc(OC(=O)c2ccncc2)cc1,–,1.41 µM (active)
O=C(Nc1cccc(F)c1)N1CCCC2(CCNCC2)C1,–,inactive
CCOc1ccccc1NC(=O)C1Cc2ccccc2CN1S(C)(=O)=O (stereo unspecified),–,7.94 µM (active)
O=C(NCCNS(=O)(=O)c1ccc(Cl)cc1)c1cc(OCC(F)(F)F)ccc1OCC(F)(F)F,–,2.51 µM (active)
BrC(c1cccc2ccccc12)c1cccc2ccccc12,–,1.26 µM (active)
CS(=O)(=O)Nc1cccc(-c2ccc3ncnc(NCCN4CCOCC4)c3c2)c1,–,inactive
COc1cc(O)oc1C=Nc1ccc(Cl)cc1,–,6.31 µM (active)
Nc1nc(SC/C=C\c2ccccc2)c2[nH]cnc2n1,–,1.58 µM (active)
COC(=O)Nc1nc2ccc(Sc3ccccc3)cc2[nH]1,-16.1% [at 25.6 µM],–
CC(C)NC(=O)N1CCCC2(CCN(C(=O)c3ccncc3)CC2)C1,–,inactive
Cc1ccc(C(=O)NNC(=O)CSc2nnc3c(n2)[nH]c2ccc(F)cc23)cc1,–,inactive
COCC(=O)N1CCC2(CCCN(C(=O)Nc3cccc(F)c3)C2)CC1,–,inactive
Cc1ccccc1-c1ccc2ncnc(N3CCN(C)CC3)c2c1,–,inactive
COc1ccc(/C=N\NC(=O)C2C(=O)NCC2c2ccccc2)cc1O (stereo unspecified),–,inactive
COc1ccc2cc(C(=O)CCC(=O)O)ccc2c1,–,2 µM (active)
COCC(=O)O[C@]1(CCN(C)CCCc2nc3ccccc3[nH]2)CCc2cc(F)ccc2[C@@H]1C(C)C,–,inactive
CS(=O)(=O)N1CCC2(CC1)CN(C(c1ccccc1)c1ccccc1)C2,–,inactive
O=C(CN1C(=O)c2cccc3cccc(c23)C1=O)N1CCCCCC1,–,inactive
CN(CCOc1ccc(C[C@H](Nc2ccccc2C(=O)c2ccccc2)C(=O)O)cc1)c1ccccn1,–,3.98 µM (active)
FC(F)(F)c1ccccc1-c1ccc2ncnc(NCc3cccnc3)c2c1,–,0.00794 µM (active)
CC(C)CO/N=C1/C[C@@H](O)[C@@H](O)[C@@H]2[C@@H]3C(=O)N(C[C@@H]4CCCO4)C(=O)[C@H]3CC[C@@H]12,-18.3% [at 11.4 µM],–

Compound,"activity, negative = inhibition",AC50
COCC(=O)N1CCC2(CC1)CCN(C(=O)Nc1cccc(F)c1)CC2,–,inactive
COc1ccc(C(=O)N2CCC3(CC2)CN(C(=O)Nc2ccccc2)C3)cc1,–,inactive
CN(C)c1ncc2nc(-c3cccs3)c(=O)n(Cc3cccs3)c2n1,–,inactive
C=CCNC(=S)N/N=C/c1ccc(OCc2ccccc2)cc1,–,inactive
CC(=C\C(=O)O)/C(=C/c1ccccc1)C(=O)O,–,inactive
CO[C@@H]1COC(=O)CC=C[C@@H](C)[C@@H]2C=C[C@H](O)[C@@H](COC(=O)[C@H](C)NC(=O)CC=C[C@H]1C)O2,-12.2% [at 11.4 µM],–
CCOc1ccc(-c2c[n+](=O)c3c(n2[O-])CCCC3)c(OCC)c1,–,inactive
COc1cccc(-c2cncnc2NCc2cccnc2)c1,–,0.316 µM (active)
COc1ccc(/C=N/NC(N)=S)cc1OC(=O)c1cccc2ccccc12,–,2 µM (active)
O=C(COC(=O)c1cccc(S(=O)(=O)N2CCN(c3ccccc3)CC2)c1)NCc1ccco1,–,0.708 µM (active)
Nc1ncnc2c1ncn2[C@H]1O[C@@H](C(=O)OCCO)[C@@H](O)[C@H]1O,4.2% [at 11.4 µM],–
COc1ccc(CSC2=C(C#N)C(=O)NC3(CCCCC3)S2)cc1,-6.47% [at 11.4 µM],–
c1ccc(Nc2nc(-c3cccnc3)nc3ccccc23)cc1,–,inactive
Nc1ccc2c3c(cccc13)C(=O)NC2=O,–,inactive
Cc1nc(Cl)c(C#N)cc1-c1ccccc1,–,5.62 µM (active)
O=C(O)CSc1nc2ccccc2[nH]1,5.01% [at 11.4 µM],–
O=C(NNC(=S)Nc1ccccc1)c1ccco1,–,inactive
CC(C)(C)[C@@]1(O)CCN2C[C@@H]3c4ccccc4CCc4cccc(c43)[C@@H]2C1,–,inactive
CCCC[C@@H]1C[C@H]1C(NC(=O)Cc1ccccc1)c1ccc(Cl)cc1 (stereo partly specified),–,0.0501 µM (active)
O=C(CCCC(=O)OCC(=O)c1ccc(Cl)cc1Cl)Nc1cc(C(F)(F)F)ccc1Cl,–,8.91 µM (active)
CNC[C@@H](SC)c1ccc(O)c(O)c1,-19% [at 11.4 µM],–
Cc1noc(C)c1C(=O)N1CCC2(CCCN(Cc3ccc(C#N)cc3)C2)CC1,–,inactive
Clc1cccc(Cl)c1CSc1nnc(/C=C/c2ccccc2)o1,–,10 µM (active)

Compound,"activity, negative = inhibition",AC50
COC(=O)C1=C(N)N(c2ccccc2C(F)(F)F)C2=C(C(=O)CCC2)C1c1ccc2c(c1)OCO2 (stereo unspecified),–,20 µM (active)
Cc1cc(C(C)(C)C)cc(CNC2CCCCC2)c1O,–,0.02 µM (active)
COc1ccc2c(c1)CCC1[C@@H]2CCC2(C)[C@@H](NCCCCCCN3C(=O)C=CC3=O)CC[C@@H]12 (stereo partly specified),–,inactive
CCCn1c(CC)nc([N+](=O)[O-])c1S(=O)(=O)c1ccccc1,–,14.1 µM (active)
CCCC[C@@H]1C[C@H]1C(NC(=O)c1cccnc1)c1ccc(Cl)cc1 (stereo partly specified),–,2 µM (active)
COCCn1c(=O)c(-c2ccccc2)nc2cnc(Oc3ccccc3)nc21,–,inactive
C=CC[C@@H]1C=C[C@@H](O/N=C\[C@@H](OC)[C@H](C)/C=C\CC(=O)OC)[C@@H](CO)O1,-6.92% [at 11.4 µM],–
CCN(Cc1cc(Cl)cc(C)c1O)Cc1c(O)ccc2ccccc12,–,1.26 µM (active)
CCN(CC)C(=O)c1ccc(O)c(OC)c1,2.06% [at 25.6 µM],–
CC[C@@]12CCCN3CCc4c(n(c5ccccc45)C(=O)C1)[C@H]32,-19.6% [at 11.4 µM],–
CO/N=C(\C(=O)N[C@@H]1C(=O)N2C(C(=O)O)=C(COC(C)=O)CS[C@@H]12)c1csc(N)n1,-19% [at 25.6 µM],–
Cc1c(C(=O)NC2CCCc3ccccc32)oc2ccc(S(=O)(=O)N3CCOCC3)cc12 (stereo unspecified),–,11.2 µM (active)
COCC(=O)N1CCC2(CC1)CN(C(=O)Nc1ccccc1)C2,–,5.01 µM (active)
COc1ccc(OCc2nnc(SCC(=O)O)n2N)cc1,–,inactive
COc1ccc(-n2c(C)n[nH]c2=O)cc1,–,inactive
O=C1c2ccccc2-c2ccc(NC(=O)[C@H]3CCCC[C@@H]3C(=O)O)cc21,-17.3% [at 11.4 µM],–
O=c1c(-c2cccs2)nc2cnc(N3CCNCC3)nc2n1Cc1cccs1,–,5.01 µM (active)
CS(=O)(=O)Nc1cccc(-c2ccc3ncnc(NCc4cccs4)c3c2)c1,–,15.8 µM (active)
Cc1ccccc1-c1cc(NCCN2CCOCC2)ncn1,–,inactive
Cc1cccc(N2CCN(c3ccc(NC(=O)/C=C(/C(=O)O)c4ccccc4)cc3)CC2)c1,–,4.47 µM (active)
CN(C)c1ccc(/C=C2\SC(=S)N(Nc3ncc(C(F)(F)F)cc3Cl)C2=O)cc1,–,20 µM (active)
Cc1ccc(CNC(=O)CCc2c(C)nc3ncnn3c2C)cc1,–,inactive
Cc1cc(C)c(C(N)=O)c(NC(=O)Nc2ccccc2)n1,–,inactive

Compound,"activity, negative = inhibition",AC50
COc1ccc(Oc2ncc3nc(CCc4ccccc4)c(=O)n(C4CC4)c3n2)cc1,–,1.58 µM (active)
COc1ccccc1-c1cc(C(=O)Nc2cc(C)n(Cc3ccc(Cl)cc3)n2)no1,–,2.51 µM (active)
O=C(O)c1cc2ccccc2c(Cc2cc3ccccc3c(C(=O)O)c2O)c1O (tested in a mixture with another compound),-22.9% [at 25.6 µM],–
C/C(=N/NS(=O)(=O)c1ccc(C)cc1)c1cccc(NC(=O)c2cccc(Cl)c2)c1,–,2 µM (active)
O=C(O)c1ccc(NCc2nc3cc4ccccc4cc3[nH]2)cc1,60.6% [at 11.4 µM],–
Cc1ccc(/C(C#N)=C/c2cccc([N+](=O)[O-])c2)cc1,8.97% [at 11.4 µM],–
CCOc1cc(/C=C2/C(=O)N(c3ccccc3)N=C2C)ccc1OC(=O)c1ccco1,–,14.1 µM (active)
COc1cccc([C@@H]2Oc3ccc(OC)cc3/C(=N/O[C@@H](C)c3cc(-c4c(C)cc(C)cc4C)no3)[C@@H]2O)c1,–,1.58 µM (active)
CC(=O)Nc1ccc(OCC(O)Cn2cnc3ccccc32)cc1 (stereo unspecified),–,22.4 µM (active)
COc1ccc(CNn2c(C)nc3ccccc3c2=O)cc1,–,0.316 µM (active)
Cc1nc(NC(=O)c2ccco2)sc1-c1csc(Nc2ccc(Cl)cc2Cl)n1,–,0.355 µM (active)
CC(C)(C)C1CCc2c(C(=O)N/N=C/c3cccs3)csc2C1 (stereo unspecified),–,6.31 µM (active)
O=C(NCCC1=CCCCC1)C1CCCN(c2nc3ccccc3o2)C1 (stereo unspecified),–,2.82 µM (active)
CCOC(=O)CNc1c(-c2ccccc2)nc2ccc(Cl)cn12,–,5.01 µM (active)
COc1ccc2[nH]cc(CCNc3ncncc3-c3cccnc3)c2c1,–,3.16 µM (active)
COc1ccc(NC(=O)C2c3cc(OC)c(OC)cc3C(=O)N(C)C2c2cccnc2)cc1OC (stereo unspecified),–,inactive
Cc1cc(C)cc(C(=O)N(NC(=O)Nc2ccc(Cl)cc2)C(C)(C)C)c1,–,1.58 µM (active)
C[C@H](O)[C@H](O)[C@@H]1CNc2nc(N)[nH]c(=O)c2N1,–,inactive
C/C(CCN1CCCc2nc(C)c(C)cc21)=N\O[C@@H](C)c1cn([C@H](CO)Cc2ccccc2)nn1,-18.6% [at 11.4 µM] and 31.1% [at 11.4 µM],–
Cc1ccccc1-c1nccc(NCc2cccnc2)n1,–,5.01 µM (active)
C[C@]1(OC(=O)/C=C\c2ccccc2)C[C@@H](O)[C@@]2(O)C=CO[C@@H](O[C@H]3O[C@@H](CO)[C@@H](O)[C@@H](O)[C@@H]3O)[C@H]21,–,inactive
COc1ccc(C(=O)Nc2ccc(C(=O)OCC(=O)c3ccccc3)cc2)cc1,–,inactive
